Assay outcomes (PubChem BioAssay)
AmpC detergent – qHTS Inhibitors of AmpC Beta-Lactamase (assay with detergent) | P00811 | AmpC hydrolysis of nitrocefin, absorbance 480 nm, 0.01% Triton | Potency, µM (highest dose often 114 µM), inactives show at the highest dose activity change, negative = inhibition, hits mostly inhibitors | actives 0.041% (n = 370,000) | AID 485294, 2010;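 note: 0% = no-compound wells and -100% = no-enzyme wells; nearly all actives have a fitted effect of over 25% in size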
Target sequence (P00811 whole entry, looked up): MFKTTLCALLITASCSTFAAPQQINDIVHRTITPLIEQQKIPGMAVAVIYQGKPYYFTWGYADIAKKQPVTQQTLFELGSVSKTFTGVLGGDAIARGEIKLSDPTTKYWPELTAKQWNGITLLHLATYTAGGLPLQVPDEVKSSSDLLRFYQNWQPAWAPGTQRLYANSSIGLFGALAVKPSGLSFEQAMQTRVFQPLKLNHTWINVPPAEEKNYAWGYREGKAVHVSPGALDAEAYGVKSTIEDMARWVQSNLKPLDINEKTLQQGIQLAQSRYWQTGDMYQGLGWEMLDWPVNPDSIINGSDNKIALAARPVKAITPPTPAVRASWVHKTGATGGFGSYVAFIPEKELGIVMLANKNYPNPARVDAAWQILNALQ
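AmpC (5.3 nM in the dispensed reagent) in 20 mM phosphate pH 7.0 with 0.01% (detergent screen) or 0.0001% Triton X-100 was preincubated with compounds for 15 min at room temperature. Nitrocefin was then added from an 800 uM solution, and hydrolysis was followed at 480 nm.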
AmpC inh no detg – qHTS Inhibitors of AmpC Beta-Lactamase (assay without detergent); P00811; AmpC nitrocefin hydrolysis, absorbance 480 nm, 0.0001% Triton; Potency, µM (highest dose often 57.1 µM), inactives show at the top dose activity change, negative = inhibition, actives largely listed as inhibitors; actives 0.52% (n = 330,000);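 note: plate controls were no compound for no effect and no enzyme for full effect; nearly all actives have a fitted effect of over 20% in size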
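AmpC (5.3 nM in the dispensed reagent) in 20 mM phosphate pH 7.0 with 0.01% (detergent screen) or 0.0001% Triton X-100 was preincubated with compounds for 15 min at room temperature. Nitrocefin was then added from an 800 uM solution, and hydrolysis was followed at 480 nm.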
AMA1-RON2 inh – qHTS for Inhibitors of AMA1-RON; Towards Development of Antimalarial Drug Lead: Primary Screen. Plasmodium falciparum AMA1 (3D7) - RON2 peptide interaction. AlphaScreen AMA1-biotinylated RON2 peptide binding. Potency, µM (top dose mostly 58.2 µM), without a hit: at the top dose activity change, negative = inhibition, usual class: inhibitors. actives 0.2% (n = 360,000);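 note: 0% = vehicle wells and -100% = peptide control; nearly all actives have a fitted effect of over 45% in size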
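AMA1 (3D7) with his tag at 25 nM final met compounds first, then biotinylated RON2 peptide at 25 nM; detection used donor plus acceptor beads, 10 µg/mL apiece, read by AlphaScreen after 30 min at room temperature.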
Sm TGR inh – qHTS Assay for the Inhibitors of Schistosoma Mansoni Peroxiredoxins | Schistosoma mansoni thioredoxin glutathione reductase (TGR), Q962Y6 | purified TGR, DTNB reduction, TNB absorbance 405 nm | Potency, µM (series often up to 114 µM), inactives show at the highest dose activity change, negative = inhibition, actives largely listed as inhibitors | actives 3% (n = 360,000) | AID 485364, 2010; note: nearly all actives have a fitted effect of over 60% in size
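TGR 20 nM + NADPH 100 uM (dispensed conc.), cpd preinc 15 min RT; start with NADPH (500 uM addition) then DTNB (15 mM addition). Kinetic TNB absorbance, 405 nm filter. Four-parameter Hill fit across titration.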
FMDV antiviral – High Throughput Screening for Foot and Mouth Disease Virus Antivirals. Potency, µM (highest dose often 57.9 µM), inactives show at the highest dose activity change, negative = inhibition, usual class: inhibitors. actives 1.2% (n = 410,000). FMDV antiviral cell-based qHTS. AID 1159524, 2015; calls by dose curve; tested in HEK293T cells; note: read-out not given here; nearly all actives have a fitted effect of over 45% in size
Numbers without * were called inactive; ? = inconclusive; . = not tested or not shown; [ ] = remark or other dose. The list is not random: actives were taken first. Their share in the collection is about 4.1%. Unless noted, calls come from the whole dose curve; as a rule, active = well fitted curve in the direction sought with a large enough effect; inconclusive = small, poorly fitted or top-dose-only effect, or another doubt; inactive = no such curve, though single readings can be large; an effect the other way counts as inactive or inconclusive. Unless noted, % is set by controls: 0 for no effect and ±100 for the full control effect; potency is the fitted concentration of half-maximal effect.

SMILES | AmpC detergent | AmpC inh no detg | AMA1-RON2 inh | Sm TGR inh | FMDV antiviral
Cc1ccc(CS(=O)(=O)c2ncc(Cl)c(C(=O)Nc3ccc(OC(F)F)cc3)n2)cc1 | -3% | -14% | -18% | 10µM* | 25µM*
COc1cc(NS(=O)(=O)c2ccc(NC(=O)c3cccc(F)c3)cc2)nc(OC)n1 | -3% | . | . | 12% | -9%
COc1ccc(NC2=CC(c3ccc(OC)c(OC)c3)N(c3ccc(OC)cc3)C2=O)cc1 (centres undefined) | ? | 122% | ? | -32% | -15%
Cc1nn(Cc2ccccc2)c2sc(C(=O)N3CCN(Cc4ccc5c(c4)OCO5)CC3)cc12 | 4% | . | ? | 1% | 32µM*
COc1ccccc1N1CCN(c2ncnc3c2c(-c2ccccc2)cn3-c2cccc(C)c2)CC1 | 7% | . | . | 0% | -10%
Cc1nnc2c3ccccc3nc(Nc3ccccc3C(=O)O)n12 | 5% | . | . | -8% | -24%
Cc1ccc(NC2=C(Cl)C(=O)OC2OC(=O)c2ccco2)cc1 (centres undefined) | ? | -60% | 1% | 14µM* | .
CS(=O)(=O)N1CCc2cc(C(=O)Nc3cccc(F)c3)ccc21 | 23% | . | . | 0% | 19%
O=C(O)c1cccc(NC(=S)NC(=O)c2cccc(OCc3ccccc3)c2)c1 | 11% | -45% | 110% | 25µM* | 25%
Cc1ccc(Cl)c(NC(=O)CSc2cccc[n+]2[O-])c1Cl | . | -9% | -8% | . | 0%
C=C1C(=O)OC2C1C(OC(=O)C(C)=CC)CC(=C)C1C(O)C3OC3(C)C21O (centres undefined) | . | . | -1% | . | 28µM*
O=C1c2cccc(Cl)c2C(=O)c2c1cccc2N1CCCC1 | . | . | 6.3µM* | . | -25%
CCCc1nn2c(=O)cc(COC(=O)c3cccc(NC(=O)COc4ccc(F)cc4)c3)nc2s1 | 20% | . | . | -4% | -12%
Cc1cc(=S)cc(C)n1CCCO | -2% | -8% | 0% | 1.8µM* | 17%
O=C(CC1S/C(=N/N=C/c2c[nH]c3ccccc23)NC1=O)Nc1ccccc1 (centres undefined) | -3% | 25µM* | 51% | -2% | 12%
CC(=O)N1CC=CC1(CC(C)C)C(=O)NCCc1c[nH]c2ccccc12 (centres undefined) | -8% | -1% | 0% | -13% | 0%
OC(c1ccc(F)c(F)c1)c1nc(-c2ccc3c(c2)OCO3)cs1 (centres undefined) | . | . | -13% | . | -5%
COCCNC(=O)CCN1C(=O)c2cccnc2Oc2ccc(C)cc21 | -2% | . | . | 2% | 9%
COC(=O)CSc1ncnc2c1sc1nc(-c3ccco3)c3c(c12)CC(C)(C)OC3 | ? | -30% | . | 4µM* | .
O=C(CCc1ccccc1)Nc1nccs1 | -14% | -16% | -9% | -25% | 41%
COc1ccc(CC(=O)Nc2sc3c(c2C#N)CC(C)(C)NC3(C)C)cc1OC | -19% | -8% | 1% | 89µM* | ?
CCOC(=O)COc1ccc(Br)cc1/C=C\c1[nH]c(=O)[nH]c(=O)c1[N+](=O)[O-] | 0% | -24% | -4% | ? | 35µM*
O=C(Cn1c(=O)ccc2cc(S(=O)(=O)N3CCCC3)ccc21)NCc1ccc(F)cc1 | 4% | . | . | 8% | ?
Oc1c(C(Nc2cccc(C(F)(F)F)c2)c2cccnc2)ccc2cccnc12 (centres undefined) | -3% | -18% | -34% | 0.71µM* | -15%
CC(=O)Nc1cc(-c2cccc(F)c2)cn2c(-c3ccc(F)c(Cl)c3)cnc12 | . | . | 5% | . | -19%
SMILES | AmpC detergent | AmpC inh no detg | AMA1-RON2 inh | Sm TGR inh | FMDV antiviral
CN(C)CC(C)(O)c1ccc2c(c1)CN(Cc1cnn(-c3ccccc3)c1)CCO2 (centres undefined) | . | . | . | . | -7%
C=CCn1c2ccccc2c(=O)c2cc(C#CC[C@@H](C)O)ccc21 | -5% | 28% | 46% | 50µM* | 49%
COc1ccc(NC(=S)Nc2ccc(C)c(S(=O)(=O)N3CCCCC3)c2)cc1 | 1% | -27% | . | 0% | .
CC(OC(=O)c1ccc(NC(=O)CC#N)cc1)C(=O)Nc1ccc(Oc2ccccc2)cc1 (centres undefined) | 7% | 6.3µM* | . | -14% | .
CNC(=S)N/N=C(\C)c1ccc(C(C)(C)C)cc1 | 3% | -17% | 25% | 3% | 2%
Cc1nc(N/N=C/c2ccc(O)cc2)c2cnn(-c3ccccc3)c2n1 | -10% | 16µM* | 0% | -2% | 0%
CC[C@H]1OC(=O)[C@H](C)C(=O)[C@H](C)[C@@H](O[C@@H]2O[C@H](C)C[C@H](N(C)C)[C@H]2O)[C@](C)(OC)C[C@@H](C)C(=O)[C@H](C)[C@H]2N(CCCCn3cnc(-c4cccnc4)c3)C(=O)O[C@]12C | . | . | . | . | -10%
Cc1cc(C(=O)N2CCOc3ccc(CN4CCC(Oc5cccnc5)CC4)cc3C2)c(C)o1 | . | . | . | . | -23%
CNc1cccccc1=S | 0% | 29% | ? | 5.6µM* | -3%
CCOc1ccccc1NC(=O)CSc1nnc(-c2ccccc2Cl)n1Cc1ccco1 | ? | -2% | -4% | 50µM* | 0%
Cc1cccc(C(=O)NC2CCN(C(=O)Nc3ccc(F)cc3)CC2)c1 | ? | -19% | -2% | 40µM* | -4%
CN1CCN(C(=O)Cn2ncc3c4ccccc4n(Cc4ccc(Cl)cc4)c3c2=O)CC1 | 12% | . | . | 0% | -17%
O=C(NC(=S)Nc1cccc2cc(O)ccc12)c1ccco1 | 10% | -39% | 17% | 10µM* | 4%
Cc1ccc(N(C)S(=O)(=O)c2cccc(C(=O)Nc3ccc(N4CCOCC4)cc3)c2)cc1 | ? | 109% | -7% | ? | 25µM*
Cc1cccc(N2C(=O)NC(=O)/C(=C/c3cc4c(cc3[N+](=O)[O-])OCO4)C2=O)c1 | ? | -45% | -15% | 2.2µM* | ?
O=C(Nc1ccc(F)c(Cl)c1)c1cc(C2CCCCN2C(=O)c2ccc(Cl)cc2)on1 (centres undefined) | . | . | -9% | . | -28%
CC(=O)OCC1=C(C(=O)O)N2C(=O)C(NC(=O)c3ccc(COc4c(C)cccc4Cl)o3)C2SC1 (centres undefined) | -10% | -16% | 15% | 20µM* | -8%
COc1ccc(CC(=O)Nc2cccc(-c3nnc(-c4ccc(C)cc4)o3)c2)cc1OC | 1% | 60% | -3% | 4% | 4µM*
O=C1CCCc2c1cc(C(=O)NCc1ccco1)c(=O)n2-c1ccccc1 | ? | -13% | -14% | -9% | -1%
BrCC1C[n+]2c(SCc3ccccc3)nc3sc4c(c3c2O1)CCCC4 (centres undefined) | 1% | 5% | -15% | 32µM* | 1%
O=C(NCC1Cc2cc(F)cc(-c3cnccn3)c2O1)c1cccc(Cl)c1 (centres undefined) | . | . | . | . | -12%
Cc1nc(SCC(=O)N(C)Cc2ccco2)c2c(C)c(C)sc2n1 | -7% | 22% | 0% | 45µM* | ?
c1ccc(CNc2ncnc3c2oc2ccccc23)nc1 | -1% | -10% | 5% | 3% | 26%
CN(C)C(=O)c1nc2ccccc2s1 | -1% | -17% | -11% | -1% | 31%
